Data on six compounds can be found in ChEMBL document CHEMBL1961873, “Compounds: GSK PKIS; Assays: Nanosyn kinase panel” (2012).

Experiment [1] addresses T1, 3-phosphoinositide-dependent protein kinase 1 (Homo sapiens) (UniProt O15530).
T1 sequence (whole entry): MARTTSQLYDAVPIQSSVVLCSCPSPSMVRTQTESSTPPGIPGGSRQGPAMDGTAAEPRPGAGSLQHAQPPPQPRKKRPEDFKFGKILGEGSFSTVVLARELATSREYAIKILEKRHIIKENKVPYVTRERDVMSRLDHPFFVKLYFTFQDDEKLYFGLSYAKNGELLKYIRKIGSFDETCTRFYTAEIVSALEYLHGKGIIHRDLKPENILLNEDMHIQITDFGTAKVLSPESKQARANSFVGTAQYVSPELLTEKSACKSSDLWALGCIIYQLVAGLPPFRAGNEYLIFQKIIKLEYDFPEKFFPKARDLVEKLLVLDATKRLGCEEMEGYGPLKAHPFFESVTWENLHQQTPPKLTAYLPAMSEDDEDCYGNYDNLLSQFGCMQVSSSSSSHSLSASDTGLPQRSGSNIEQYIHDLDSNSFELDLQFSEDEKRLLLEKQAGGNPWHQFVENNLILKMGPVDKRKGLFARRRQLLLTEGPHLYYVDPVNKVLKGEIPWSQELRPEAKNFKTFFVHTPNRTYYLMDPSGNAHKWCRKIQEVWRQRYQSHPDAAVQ
The following applies: at 0.1 µM.

Experiment [2] has as its target cAMP-dependent protein kinase catalytic subunit alpha (Homo sapiens) (UniProt P17612). The following applies: at 0.1 µM.
The target is the same in experiment [3]. The following applies: at 1 µM.
Experiment [4] addresses Protein kinase C alpha type (Homo sapiens) (UniProt P17252). The note with it: at 0.1 µM.
Experiment [5] shares this target. The following applies: at 1 µM.
Experiment [6] addresses Protein kinase C beta type (Homo sapiens) (UniProt P05771). The note with it: at 0.1 µM.
The target is the same in experiment [7]. The following applies: at 1 µM.
Experiment [8] addresses Protein kinase C eta type (Homo sapiens) (UniProt P24723). The note with it: at 0.1 µM.
The target is the same in experiment [9]. The note with it: at 1 µM.
In experiment [10] the target is Protein kinase C gamma type (Homo sapiens) (UniProt P05129). The following applies: at 0.1 µM.
Experiment [11] has the same target. The note with it: at 1 µM.
Experiment [12] addresses T2, Protein kinase C iota type (Homo sapiens) (UniProt P41743).
T2 sequence (whole entry): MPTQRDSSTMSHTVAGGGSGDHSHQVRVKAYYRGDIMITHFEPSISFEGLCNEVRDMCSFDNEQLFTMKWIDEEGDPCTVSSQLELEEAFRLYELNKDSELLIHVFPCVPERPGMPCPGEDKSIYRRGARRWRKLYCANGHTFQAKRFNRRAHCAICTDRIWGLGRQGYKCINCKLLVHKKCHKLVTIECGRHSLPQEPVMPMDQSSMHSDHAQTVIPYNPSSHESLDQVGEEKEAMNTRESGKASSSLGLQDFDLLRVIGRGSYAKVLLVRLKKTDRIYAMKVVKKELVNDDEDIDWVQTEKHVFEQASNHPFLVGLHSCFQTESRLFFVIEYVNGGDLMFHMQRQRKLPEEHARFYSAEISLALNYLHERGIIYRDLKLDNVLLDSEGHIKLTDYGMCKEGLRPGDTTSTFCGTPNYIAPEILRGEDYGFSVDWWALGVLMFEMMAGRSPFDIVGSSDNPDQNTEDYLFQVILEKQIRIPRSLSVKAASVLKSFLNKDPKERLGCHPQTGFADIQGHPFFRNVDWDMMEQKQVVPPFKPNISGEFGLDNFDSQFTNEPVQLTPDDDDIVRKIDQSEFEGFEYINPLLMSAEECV
The note with it: at 0.1 µM.

The target of experiment [13] is T2, Protein kinase C iota type (Homo sapiens). The note with it: at 1 µM.
Experiment [14] addresses Protein kinase C theta type (Homo sapiens) (UniProt Q04759). The following applies: at 0.1 µM.
For experiment [15] the target is unchanged. The following applies: at 1 µM.
In experiment [16] the target is Protein kinase C beta type (Homo sapiens) (UniProt P05771). The note with it: at 0.1 µM. The source holds these as a separate data set.
Experiment [17] has the same target. The note with it: at 1 µM. The source holds these as a separate data set.
Experiment [18] deals with T3, Serine/threonine-protein kinase D1 (Homo sapiens) (UniProt Q15139).
T3 sequence (whole entry): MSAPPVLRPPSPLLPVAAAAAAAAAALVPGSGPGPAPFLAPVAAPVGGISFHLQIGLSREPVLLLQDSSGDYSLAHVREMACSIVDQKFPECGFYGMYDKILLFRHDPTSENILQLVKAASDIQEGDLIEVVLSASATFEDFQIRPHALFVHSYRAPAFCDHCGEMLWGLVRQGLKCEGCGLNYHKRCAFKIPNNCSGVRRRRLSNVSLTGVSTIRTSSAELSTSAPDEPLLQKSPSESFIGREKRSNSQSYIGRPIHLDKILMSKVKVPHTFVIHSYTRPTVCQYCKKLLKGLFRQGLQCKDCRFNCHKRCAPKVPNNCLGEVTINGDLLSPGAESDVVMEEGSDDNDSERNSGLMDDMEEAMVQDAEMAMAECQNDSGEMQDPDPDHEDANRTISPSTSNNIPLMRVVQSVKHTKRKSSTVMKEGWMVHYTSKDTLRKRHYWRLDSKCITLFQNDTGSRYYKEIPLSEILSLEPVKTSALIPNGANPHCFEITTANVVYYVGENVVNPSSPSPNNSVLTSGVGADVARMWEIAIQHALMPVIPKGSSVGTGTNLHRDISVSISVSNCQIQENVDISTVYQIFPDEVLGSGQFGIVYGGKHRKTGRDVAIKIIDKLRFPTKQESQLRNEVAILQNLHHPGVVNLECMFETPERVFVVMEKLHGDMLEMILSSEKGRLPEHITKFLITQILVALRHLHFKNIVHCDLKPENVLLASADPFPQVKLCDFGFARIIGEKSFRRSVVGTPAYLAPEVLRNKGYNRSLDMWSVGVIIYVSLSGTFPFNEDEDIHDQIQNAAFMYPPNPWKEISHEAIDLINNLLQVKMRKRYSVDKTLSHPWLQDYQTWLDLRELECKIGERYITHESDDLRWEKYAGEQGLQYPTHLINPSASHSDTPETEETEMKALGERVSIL
The following applies: at 0.1 µM.

For experiment [19], the target named is T3, Serine/threonine-protein kinase D1 (Homo sapiens). The following applies: at 1 µM.
Experiment [20] addresses T4, Serine/threonine-protein kinase D2 (Homo sapiens) (UniProt Q9BZL6).
T4 sequence (whole entry): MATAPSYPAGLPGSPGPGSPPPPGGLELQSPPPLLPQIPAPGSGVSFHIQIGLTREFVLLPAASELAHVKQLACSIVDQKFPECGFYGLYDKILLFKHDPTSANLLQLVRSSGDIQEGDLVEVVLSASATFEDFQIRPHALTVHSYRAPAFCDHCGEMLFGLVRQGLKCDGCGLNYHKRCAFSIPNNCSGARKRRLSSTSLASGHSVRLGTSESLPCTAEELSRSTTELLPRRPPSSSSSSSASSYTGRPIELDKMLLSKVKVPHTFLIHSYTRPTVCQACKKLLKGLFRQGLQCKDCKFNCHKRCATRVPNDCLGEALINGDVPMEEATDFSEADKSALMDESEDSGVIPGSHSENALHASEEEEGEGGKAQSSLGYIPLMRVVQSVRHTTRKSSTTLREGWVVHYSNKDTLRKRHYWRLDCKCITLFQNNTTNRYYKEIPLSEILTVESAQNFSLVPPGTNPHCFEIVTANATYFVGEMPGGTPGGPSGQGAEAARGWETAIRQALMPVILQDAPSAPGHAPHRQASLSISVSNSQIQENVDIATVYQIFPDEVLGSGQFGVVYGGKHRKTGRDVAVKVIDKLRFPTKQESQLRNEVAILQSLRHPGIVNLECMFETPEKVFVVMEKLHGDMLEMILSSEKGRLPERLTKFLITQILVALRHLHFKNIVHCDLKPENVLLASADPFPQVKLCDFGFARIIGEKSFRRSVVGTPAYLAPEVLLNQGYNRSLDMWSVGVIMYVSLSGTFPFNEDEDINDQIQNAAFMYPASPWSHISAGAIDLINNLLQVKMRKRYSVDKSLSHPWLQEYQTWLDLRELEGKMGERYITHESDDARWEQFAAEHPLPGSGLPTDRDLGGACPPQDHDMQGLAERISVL
The following applies: at 0.1 µM.

Chain of Protein kinase C theta type (Homo sapiens) (Q04759 whole entry, looked up): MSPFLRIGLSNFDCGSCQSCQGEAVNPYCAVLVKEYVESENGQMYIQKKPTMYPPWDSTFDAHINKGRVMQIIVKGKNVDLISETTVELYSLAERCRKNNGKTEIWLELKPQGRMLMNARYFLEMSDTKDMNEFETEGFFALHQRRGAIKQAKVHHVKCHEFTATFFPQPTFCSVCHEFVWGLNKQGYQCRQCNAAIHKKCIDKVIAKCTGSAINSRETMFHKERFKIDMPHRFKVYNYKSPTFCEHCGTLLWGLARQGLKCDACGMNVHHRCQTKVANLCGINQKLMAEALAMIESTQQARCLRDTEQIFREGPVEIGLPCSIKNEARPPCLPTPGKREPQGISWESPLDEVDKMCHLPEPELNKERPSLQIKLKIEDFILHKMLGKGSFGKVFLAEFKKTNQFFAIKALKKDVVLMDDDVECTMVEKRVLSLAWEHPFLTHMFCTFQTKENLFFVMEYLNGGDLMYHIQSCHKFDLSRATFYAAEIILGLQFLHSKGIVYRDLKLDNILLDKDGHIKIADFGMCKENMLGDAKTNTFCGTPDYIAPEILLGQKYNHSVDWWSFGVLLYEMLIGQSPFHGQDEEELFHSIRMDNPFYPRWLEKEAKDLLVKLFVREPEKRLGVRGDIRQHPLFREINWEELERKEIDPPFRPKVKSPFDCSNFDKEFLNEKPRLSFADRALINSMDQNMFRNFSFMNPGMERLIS
Chain of Protein kinase C beta type (Homo sapiens) (P05771 2-671 limits assumed): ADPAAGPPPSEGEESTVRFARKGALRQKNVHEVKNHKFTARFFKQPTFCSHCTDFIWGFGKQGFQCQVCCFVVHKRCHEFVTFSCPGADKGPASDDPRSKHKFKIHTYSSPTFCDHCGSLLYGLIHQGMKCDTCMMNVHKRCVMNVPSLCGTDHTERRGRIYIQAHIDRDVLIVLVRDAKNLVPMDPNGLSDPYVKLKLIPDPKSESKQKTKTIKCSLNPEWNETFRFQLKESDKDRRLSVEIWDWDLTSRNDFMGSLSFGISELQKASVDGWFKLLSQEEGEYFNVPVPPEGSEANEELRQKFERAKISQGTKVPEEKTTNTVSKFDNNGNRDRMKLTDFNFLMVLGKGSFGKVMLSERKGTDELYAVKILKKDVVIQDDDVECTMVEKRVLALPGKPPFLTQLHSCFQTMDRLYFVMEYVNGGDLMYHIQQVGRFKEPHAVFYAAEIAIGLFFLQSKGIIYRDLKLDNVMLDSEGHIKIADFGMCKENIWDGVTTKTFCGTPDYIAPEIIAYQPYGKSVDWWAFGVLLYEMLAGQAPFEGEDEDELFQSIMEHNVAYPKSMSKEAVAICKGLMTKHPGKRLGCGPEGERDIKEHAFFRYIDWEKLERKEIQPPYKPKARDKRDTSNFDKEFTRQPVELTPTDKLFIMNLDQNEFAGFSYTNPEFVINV
Chain of Protein kinase C eta type (Homo sapiens) (P24723 whole entry): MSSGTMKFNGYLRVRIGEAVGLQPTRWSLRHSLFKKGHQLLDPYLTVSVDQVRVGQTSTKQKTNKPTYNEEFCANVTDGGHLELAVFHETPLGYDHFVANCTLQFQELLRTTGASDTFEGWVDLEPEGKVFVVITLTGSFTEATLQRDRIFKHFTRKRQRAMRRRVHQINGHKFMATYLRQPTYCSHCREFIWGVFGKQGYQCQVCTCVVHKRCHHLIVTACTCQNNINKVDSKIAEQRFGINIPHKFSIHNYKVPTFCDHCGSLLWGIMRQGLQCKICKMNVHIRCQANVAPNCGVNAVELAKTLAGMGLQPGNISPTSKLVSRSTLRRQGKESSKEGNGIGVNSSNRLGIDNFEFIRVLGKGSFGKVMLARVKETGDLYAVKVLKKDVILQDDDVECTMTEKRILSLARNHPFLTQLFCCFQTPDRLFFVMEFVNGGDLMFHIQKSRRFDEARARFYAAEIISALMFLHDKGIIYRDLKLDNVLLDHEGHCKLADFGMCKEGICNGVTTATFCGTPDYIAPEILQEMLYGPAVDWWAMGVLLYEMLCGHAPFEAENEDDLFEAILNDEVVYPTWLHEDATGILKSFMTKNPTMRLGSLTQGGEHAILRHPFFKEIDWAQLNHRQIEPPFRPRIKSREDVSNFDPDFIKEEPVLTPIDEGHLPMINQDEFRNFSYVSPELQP

Consider `COc1cccc(-n2ncc3c(N/N=C/c4ccc(F)cc4)ncnc32)c1`, for which the inhibition in experiment [1] was found to be 0.01%; in [2], 1.66%; in experiment [3] it was 3.69%; in experiment [4] it was 0.47%; in [5], 1.43%; in experiment [6], 1.01%. Besides, the inhibition in [7] was 0.97%; in experiment [8] it was 3.28%; in experiment [9], 2.58%; in experiment [10], 0.86%; in experiment [11], 2.6%; in experiment [12], 1.87%. Also, the inhibition in [13] is 1.45%; in experiment [14], 2.53%; in [15], 4.19%; in experiment [16], 2.56%; in experiment [17], 0.22%; in [18] it was 3.64%. Also, the inhibition in experiment [19] is 4.89%; in [20], 3.35%.
On to `Cc1cccc2c1NC(=O)/C2=N\Nc1ccc(S(N)(=O)=O)cc1`, for which the inhibition in [1] is 2.44%; in experiment [2] it was 1.54%; in experiment [3] it was 2.59%; in experiment [4], 0.55%; in experiment [5], 5.16%; in experiment [6] it was 0.49%. The inhibition is -1.37% in [7]; 4.66% in experiment [8]; 3.34% in experiment [9]; -3% in [10]; -2.77% in experiment [11]; 1.18% in experiment [12]. For the same compound, the inhibition in experiment [13] was determined as 2.53%; in [14], 0.85%; in experiment [15], 0.4%; in experiment [16] it was 2.86%; in [17], 0.46%; in [18], 2.89%. In addition, the figures for the inhibition in experiment [19] and in experiment [20] were 4.31% and 2.72%, respectively.
As to `Fc1cccc(COc2ccc(Nc3ncnc4sc(-c5ccco5)cc34)cc2Cl)c1`, the inhibition was -0.87% in experiment [1]; 0.8% in [2]; 1.84% in experiment [3]; 1.33% in experiment [4]; 1.21% in experiment [5]; 0.29% in experiment [6]. The inhibition was -3.68% in experiment [7]; 5.34% in [8]; 4.83% in experiment [9]; 1.52% in [10]; 1.6% in [11]; 2.45% in experiment [12]. Moreover, the inhibition in experiment [13] came out at 2.35%; in [14], 2%; in experiment [15], 2.39%; in experiment [16], 1%; in [17], 1.15%; in [18] it was 5.24%. The values for the inhibition in experiment [19] and in experiment [20] were 6.44% and 4.13%, respectively.
Turning to `COc1ccc(-c2cc3c(N)ncnc3o2)cc1`, the inhibition is -0.95% in experiment [1]; -0.06% in [2]; 0.18% in experiment [3]; -0.88% in experiment [4]; 3% in experiment [5]; -0.74% in experiment [6]. The inhibition in experiment [7] was -2.12%; in experiment [8], -4.39%; in [9], -1.49%; in [10] it was 0.2%; in experiment [11], 8.58%; in [12], -0.83%. For the same compound, the inhibition in experiment [13] was -1.03%; in [14], -1.21%; in experiment [15], -1.64%; in experiment [16], 0.45%; in experiment [17], 1.65%; in [18], -1%. In addition, the inhibition was -1.28% in experiment [19] and -0.34% in [20].
For `CC(=O)Nc1cccc(C#Cc2cncnc2Nc2ccc(OCc3cccc(F)c3)c(Cl)c2)c1`, the inhibition in [1] came to 2.17%; in [2], 2.17%; in [3], 4.12%; in experiment [4] it was 0.9%; in [5] it was 2.2%; in experiment [6], 0.65%. In addition, the inhibition was 0.21% in experiment [7]; 0.22% in [8]; -0.44% in [9]; 3.94% in [10]; 3.97% in experiment [11]; 0.27% in [12]. The inhibition in experiment [13] was 2.04%; in [14], 0.62%; in experiment [15], -0.6%; in [16] it was 1.6%; in [17], 0.79%; in [18] it was 1.8%. Further, the inhibition is 2.69% in experiment [19] and 1.88% in experiment [20].
For the compound `NC(=O)c1sc(-n2cnc3ccc(C(F)(F)F)cc32)cc1OCc1ccccc1Br`, the inhibition was 2.61% in [1]; 3.12% in experiment [2]; 6.29% in [3]; 0.78% in [4]; 1.26% in experiment [5]; -0.05% in [6]. The inhibition in experiment [7] was 1.5%; in [8] it was -0.93%; in experiment [9] it was 1.21%; in experiment [10], -0.86%; in experiment [11], 3.75%; in experiment [12], 0.8%. Also, the inhibition was 0.82% in experiment [13]; 1.63% in experiment [14]; 2.57% in experiment [15]; 1.28% in experiment [16]; 1.31% in experiment [17]; 2.72% in experiment [18]. The inhibition in [19] turned out to be 3.86%; in [20], 3.59%.

Broadly, the inhibition is the change of the read-out against control, counted positive when it falls.
